± gives the standard deviation.
How the values were obtained:
Assay in all cases: peptide microarray binding signal (635 nm), min-max normalized on array (fraction of array maximum); higher = stronger binding
Settings in all cases: peptide region: H3 30-42
[1] = molecular target: T1, HaloTag-ATRX ADD domain (163-292)
T1 chain: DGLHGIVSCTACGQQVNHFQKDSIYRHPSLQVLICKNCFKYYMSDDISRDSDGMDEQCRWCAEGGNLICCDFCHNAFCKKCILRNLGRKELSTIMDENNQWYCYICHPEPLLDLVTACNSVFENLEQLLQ
In short: (§1)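 Arrays carried histone 13-mer peptide–cellulose conjugates printed in triplicate on nitrocellulose alongside a Cy3 tracer. After overnight blocking at 4°C, they were incubated for 1 h at 4°C with biotin-labelled HaloTag reader fusions (10 nM to 1 μM) plus streptavidin-Alexa Fluor 647, or with rabbit histone antibodies (1:10,000 to 1:2,000) plus anti-rabbit Alexa 647. Scanning on an Axon GenePix 4000B used 635 nm for signal and 532 nm for misprints. The binding signal reported is each triplicate's mean spot intensity after per-library min-max scaling.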

[2] = molecular target: HaloTag-ING2 PHD (mouse Ing2 200-280)
In short: as §1

[3] = molecular target: anti-H3K4me3 antibody ab8580
In short: as §1

[4] = molecular target: anti-H3K9me3 antibody ab8898
In short: as §1

[5] = peptide modifications: H3K36ac, binder concentration: 1:2,000 dilution
[6] = peptide modifications: H3K36ac, binder concentration: 1:10,000 dilution
[7] = peptide modifications: H3K36me2, binder concentration: 1:2,000 dilution
[8] = peptide modifications: H3K36me2, binder concentration: 1:10,000 dilution
[9] = peptide modifications: H3K36me2 H3K37me2, binder concentration: 1:2,000 dilution
[10] = peptide modifications: H3K36me2 H3K37me2, binder concentration: 1:10,000 dilution
[11] = peptide modifications: H3K36me2 H3K37ac, binder concentration: 1:2,000 dilution
[12] = peptide modifications: H3K36me2 H3K37ac, binder concentration: 1:10,000 dilution
[13] = peptide modifications: H3K36ac H3K37me2, binder concentration: 1:2,000 dilution
[14] = peptide modifications: H3K36ac H3K37me2, binder concentration: 1:10,000 dilution

Question: PATGGVKKPHRYR [H3 30-42 P A T G G V Kac K P H R Y R] was tested. Which “peptide microarray binding signal” value ([1]; peptide modifications: H3K36ac, binder concentration: 50 nM) did it give?
Answer: The value was 0.0068 ± 0.00033.

Question: And the “peptide microarray binding signal” value ([1]; peptide modifications: H3K36ac, binder concentration: 500 nM)?
Answer: Its value is 0.0116 ± 0.0019.

Question: And the “peptide microarray binding signal” value ([2]; peptide modifications: H3K36ac, binder concentration: 10 nM)?
Answer: The value was 0.0378 ± 0.0029.

Question: What about the “peptide microarray binding signal” value ([2]; peptide modifications: H3K36ac, binder concentration: 100 nM) of the same binder?
Answer: The value was 0.0552 ± 0.0035.

Question: And the “peptide microarray binding signal” value [3, 5]?
Answer: The value was 0.0364 ± 0.0021.

Question: And the “peptide microarray binding signal” value [3, 6]?
Answer: The value was 0.0246 ± 0.0028.

Question: What about the “peptide microarray binding signal” value [4, 5] of the same binder?
Answer: The value was 0.025 ± 0.0016.

Question: And the “peptide microarray binding signal” value [4, 6]?
Answer: The value was 0.00963 ± 0.00018.

Question: With PATGGVKKPHRYR [H3 30-42 P A T G G V Kme2 K P H R Y R] as the binder, how does the “peptide microarray binding signal” value ([1]; peptide modifications: H3K36me2, binder concentration: 50 nM) read?
Answer: The value was 0.00417 ± 0.0002.

Question: And the “peptide microarray binding signal” value ([1]; peptide modifications: H3K36me2, binder concentration: 500 nM)?
Answer: The value was 0.00919 ± 0.00057.

Question: What about the “peptide microarray binding signal” value ([2]; peptide modifications: H3K36me2, binder concentration: 10 nM) of the same binder?
Answer: The value was 0.0135 ± 0.0016.

Question: And the “peptide microarray binding signal” value ([2]; peptide modifications: H3K36me2, binder concentration: 100 nM)?
Answer: Its value is 0.0203 ± 0.0023.

Question: What about the “peptide microarray binding signal” value [3, 7] of the same binder?
Answer: Its value is 0.0031 ± 0.00053.

Question: What about the “peptide microarray binding signal” value [3, 8] of the same binder?
Answer: Its value is 0.00377 ± 0.00013.

Question: What about the “peptide microarray binding signal” value [4, 7] of the same binder?
Answer: Its value is 0.00305 ± 0.00012.

Question: And the “peptide microarray binding signal” value [4, 8]?
Answer: Its value is 0.00271 ± 7.1e-05.

Question: With PATGGVKKPHRYR [H3 30-42 P A T G G V Kme2 Kme2 P H R Y R] as the binder, how does the “peptide microarray binding signal” value ([1]; peptide modifications: H3K36me2 H3K37me2, binder concentration: 50 nM) read?
Answer: The value was 0.00185 ± 1.5e-05.

Question: And the “peptide microarray binding signal” value ([1]; peptide modifications: H3K36me2 H3K37me2, binder concentration: 500 nM)?
Answer: Its value is 0.00476 ± 0.00025.

Question: And the “peptide microarray binding signal” value ([2]; peptide modifications: H3K36me2 H3K37me2, binder concentration: 10 nM)?
Answer: Its value is 0.00501 ± 0.00021.

Question: And the “peptide microarray binding signal” value ([2]; peptide modifications: H3K36me2 H3K37me2, binder concentration: 100 nM)?
Answer: Its value is 0.00227 ± 0.00036.

Question: What about the “peptide microarray binding signal” value [3, 9] of the same binder?
Answer: The value was 0.000396 ± 7e-06.

Question: What about the “peptide microarray binding signal” value [3, 10] of the same binder?
Answer: Its value is 0.000799 ± 5.8e-05.

Question: And the “peptide microarray binding signal” value [4, 9]?
Answer: The value was 0.00267 ± 8.5e-05.

Question: And the “peptide microarray binding signal” value [4, 10]?
Answer: Its value is 0.00104 ± 2.8e-05.

Question: What does the source list for PATGGVKKPHRYR [H3 30-42 P A T G G V Kme2 Kac P H R Y R]?
Answer: peptide microarray binding signal ([1]; peptide modifications: H3K36me2 H3K37ac, binder concentration: 50 nM): 0.00094 ± 1.9e-05; peptide microarray binding signal ([1]; peptide modifications: H3K36me2 H3K37ac, binder concentration: 500 nM): 0.000857 ± 1.5e-05; peptide microarray binding signal ([2]; peptide modifications: H3K36me2 H3K37ac, binder concentration: 10 nM): 0.0544 ± 0.07; peptide microarray binding signal ([2]; peptide modifications: H3K36me2 H3K37ac, binder concentration: 100 nM): 0.00354 ± 0.00098; peptide microarray binding signal [3, 11]: 0.000529 ± 1.4e-05; peptide microarray binding signal [3, 12]: 0.000685 ± 4.7e-05; peptide microarray binding signal [4, 11]: 0.000438 ± 1.5e-05; peptide microarray binding signal [4, 12]: 0.000461 ± 8.7e-06

Question: How did the “peptide microarray binding signal” value ([1]; peptide modifications: H3K36ac H3K37me2, binder concentration: 50 nM) turn out when PATGGVKKPHRYR [H3 30-42 P A T G G V Kac Kme2 P H R Y R] was run?
Answer: The value was 0.0026 ± 5.2e-05.

Question: What about the “peptide microarray binding signal” value ([1]; peptide modifications: H3K36ac H3K37me2, binder concentration: 500 nM) of the same binder?
Answer: The value was 0.00462 ± 0.00028.

Question: What about the “peptide microarray binding signal” value ([2]; peptide modifications: H3K36ac H3K37me2, binder concentration: 10 nM) of the same binder?
Answer: Its value is 0.00269 ± 6.6e-05.

Question: What about the “peptide microarray binding signal” value ([2]; peptide modifications: H3K36ac H3K37me2, binder concentration: 100 nM) of the same binder?
Answer: The value was 0.00354 ± 8.3e-05.

Question: What about the “peptide microarray binding signal” value [3, 13] of the same binder?
Answer: The value was 0.00125 ± 9e-05.

Question: And the “peptide microarray binding signal” value [3, 14]?
Answer: The value was 0.00097 ± 2e-05.

Question: What about the “peptide microarray binding signal” value [4, 13] of the same binder?
Answer: Its value is 0.00166 ± 9.8e-05.

Question: And the “peptide microarray binding signal” value [4, 14]?
Answer: Its value is 0.00127 ± 0.0001.

Source: the supplement of paper PMC4022240
